# Shown are actives, neighbours in structure and some others; about 12% of the full set was active somewhere.
# Sfp inh: inhibitors of Bacillus subtilis Sfp phosphopantetheinyl transferase | Q9F4F7 | Biochemical Sfp PPTase activity, qHTS | Potency, µM, for the others: largest response in the series, negative = inhibition, most hits filed as inhibitors | actives 3.5% (n = 310,000) | AID 1490;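 also: the enzyme is Sfp with the accession as filed and its product quenches rhodamine fluorescence; 0% = enzyme reaction without inhibitor and -100% = no enzyme wells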
#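 Fluorescence-quenching assay: 15 nM Sfp-PPTase preincubated 15 min at room temperature with compound, then 5 uM rhodamine-CoA and 12.5 uM BHQ-2-labelled YbbR peptide added. Fluorescence (ex 525/em 598 nm) read at start and after 30 min; difference gives rate.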
# L3MBTL1 block: inhibitors of human L3MBTL1; AlphaScreen L3MBTL1–H3K9me1 peptide binding; Q9Y468; Potency, µM (series often up to 57.1 µM), for the others: at the highest dose activity, negative = inhibition, usual class: inhibitors; actives 0.66% (n = 230,000); AID 485360; also: % is scaled to controls: 0 for no effect and ±100 for the full control effect; nearly all actives have a fitted effect of over 60% in size
#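 Read-out is AlphaScreen signal from streptavidin donor and nickel chelate acceptor beads (10 ug/mL final each) bridging L3MBTL1 (50 nM) and biotinylated K9-monomethylated H3(1-15) peptide (75 nM), after 30 min compound exposure at room temperature.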
# HP1b chromo inh: inhibitors of HP1-beta chromodomain binding to methylated histone tails; P83916; AlphaScreen HP1-beta / biotin-H3K9me3 peptide binding; Potency, µM (top dose mostly 114 µM), for inactives: at the highest dose activity change, negative = inhibition, usual class: inhibitors; actives 0.56% (n = 390,000); also: nearly all actives have a fitted effect of over 70% in size
# Target sequence (P83916 whole entry, looked up): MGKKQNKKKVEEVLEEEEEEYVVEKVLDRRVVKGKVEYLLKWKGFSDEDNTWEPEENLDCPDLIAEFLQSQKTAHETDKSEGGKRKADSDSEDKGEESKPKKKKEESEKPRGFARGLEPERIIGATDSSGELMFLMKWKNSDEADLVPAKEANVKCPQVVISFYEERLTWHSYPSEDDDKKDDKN
#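 Compound inhibition of the preformed complex between 50 nM HP1-beta and 50 nM biotinylated H3K9me3 peptide was read by AlphaScreen. Buffer was PBS pH 7.4 with 0.01% Tween-20. Incubations ran 30 min at room temperature, with 10 ug/mL donor/acceptor beads.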
# BAZ2B block: BAZ2B (human) inhibition. Q9UIF8. AlphaScreen BAZ2B-H3K14Ac peptide displacement. Potency, µM (highest dose often 114 µM), without a hit: top-dose activity change, negative = inhibition, actives largely listed as inhibitors. actives 4.4% (n = 360,000); also: % is scaled to controls: 0 for no effect and ±100 for the full control effect; nearly all actives have a fitted effect of over 60% in size
#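 Multi-concentration screen (max 110 uM) measuring displacement of acetylated histone H3 peptide from BAZ2B by AlphaScreen, using 50 nM protein, 50 nM peptide and 10 ug/mL streptavidin donor plus Ni-chelate acceptor beads.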
# JMJD2A Tudor inh: inhibitors of human JMJD2A Tudor domain | actives 4.4% (n = 390,000) | AlphaScreen JMJD2A-Tudor / H3K4me3 peptide binding | Potency, µM (top dose mostly 114 µM), for inactives: at the highest dose activity change, negative = inhibition, most hits filed as inhibitors | AID 504339 | O75164; also: % is scaled to controls: 0 for no effect and ±100 for the full control effect; nearly all actives have a fitted effect of over 50% in size
# G9a block: blocks human histone lysine methyltransferase G9a; Q96KQ7; G9a H3K9 monomethylation, AlphaScreen, 2 h; Potency, µM (titrated, usually from 102 µM), without a hit: at the top dose activity, negative = inhibition, hits mostly inhibitors; actives 8.8% (n = 350,000); also: % is scaled to controls: 0 for no effect and ±100 for the full control effect; nearly all actives have a fitted effect of over 75% in size
# Target sequence (Q96KQ7 913-1193 limits assumed): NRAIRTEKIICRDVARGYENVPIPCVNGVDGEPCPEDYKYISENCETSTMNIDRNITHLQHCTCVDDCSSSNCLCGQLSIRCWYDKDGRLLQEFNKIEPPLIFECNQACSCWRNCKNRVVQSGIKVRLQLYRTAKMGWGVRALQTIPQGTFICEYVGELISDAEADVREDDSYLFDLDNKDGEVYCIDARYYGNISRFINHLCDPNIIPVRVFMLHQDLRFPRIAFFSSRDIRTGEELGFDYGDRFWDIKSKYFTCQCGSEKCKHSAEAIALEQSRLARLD
#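 Signal arises when biotinylated H3K9 peptide, once monomethylated, bridges streptavidin donor and antibody-captured acceptor beads. Enzyme at 20 nM was preincubated 15 min with test compounds; peptide 500 nM and SAM 20 uM then reacted for 2 h.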
# An asterisk follows results filed as active; ? = inconclusive; nt = no result given; ! = not confirmed by another sample; [ ] = dose if it differs, or a comment. Calls follow the shape of the dose curve; as a rule, active = well fitted curve in the direction sought with a large enough effect; inconclusive = small, poorly fitted or top-dose-only effect, or another doubt; inactive = no such curve, though single readings can be large; an effect the other way counts as inactive or inconclusive. Potency is read from the fitted curve at half-maximal effect.
SMILES,Sfp inh,L3MBTL1 block,HP1b chromo inh,BAZ2B block,JMJD2A Tudor inh,G9a block
Cc1cc(C)c(Cn2c(C)c(CNCCCc3ccccc3)c(C(=O)O)c2C)c(C)c1,nt,nt,14.4%,-20.7%,-33.2%,2.4%[59 µM]
COC(=O)C1=C(C)OC(N)=C(C#N)C1c1ccccc1F (configuration not stated),-1.5%,-2.0%,14.3%,-2.4%,-10.4%,-1.9%[59 µM]
Nc1nnc(SCC(=O)Nc2cc(S(=O)(=O)N3CCOCC3)ccc2N2CCCC2)s1,nt,-4.5%,38.0%,2.7%,-12.7%,-6.0%[59 µM]
S=c1[nH]ncn1/N=C/c1ccccc1,?,-1.8%,42.2%,-8.2%,6.31µM*,26.0%[2.33 µM]
O=C(CNCc1ccc(F)cc1)Nc1ccc(C(=O)N2CCCCC2)cc1,?,nt,?,31.6µM*,1.12µM*,10µM*
N#C/C(=C\c1ccc(-c2cccc(Cl)c2)o1)C(=O)Nc1cccc(C(F)(F)F)c1,nt,nt,12.5%,-5.5%,-26.8%,-48.0%[59 µM]
COc1cc2c(cc1OC)CN(C(=O)CCc1c[nH]c3ccccc13)[C@H](C(=O)O)C2,11.1%,nt,34.0%,-18.2%,-3.0%,70.8µM*
CCc1ccc(NC(=O)c2ccc(Cn3nc(N4CCN(c5ccccc5)CC4)ccc3=O)o2)cc1,nt,nt,2.3%,50.1µM*,?,?
COc1ccc(CNc2oc(COc3cccc(C)c3)nc2C#N)cc1,nt,nt,?,14.1µM*,?,5.01µM*
O=C(NCCCN1CCOCC1)c1ccc2c(c1)N(Cc1ccc(F)cc1)CCS2,-10.8%,nt,19.0%,?,?,44.7µM*
CCOc1ccccc1CNc1nc2nc(C)c(CC(=O)OC)c(=O)n2[nH]1,nt,nt,11.3%,?,-16.7%,-25.9%[59 µM]
CC(C)(C)OC(=O)N1C=CCC1CN1C(=O)COCC1=O (configuration not stated),-2.0%,nt,40.5%,nt,2.8%,nt
COc1ccc2c(c1)Cc1sc(NC(=O)c3cccc(F)c3)nc1-2,nt,nt,-9.7%,-3.4%,-18.9%,0.0%[59 µM]
O=C(C[n+]1cccc2ccccc21)c1ccc(NC(=O)c2ccccc2)cc1,5.0%,-13.7%,39.5%,-24.5%,-8.7%,25.1µM*
NS(=O)(=O)c1ccc(NC(=O)Nc2ccccc2)cc1,14.6%,11.8%,17.2%,-4.1%,-11.0%,-4.4%[59 µM]
Cc1nc2ccn(Cc3cccnc3)c(=O)c2cc1C(=O)N1CCN(c2ccccc2)CC1,nt,nt,33.0%,-15.9%,-8.3%,2.8%[59 µM]
Cc1cccn2c(=O)cc(COc3cccc(NC(=O)COc4ccccc4)c3)nc12,nt,nt,12.1%[57 µM],0.4%,-12.7%,-20.0%[59 µM]
CCN(C(=O)Cn1c(C(=O)OC)cc2oc3ccccc3c21)c1cccc(C)c1,nt,nt,26.9%,-14.4%,-25.1%,?
O=C(CCC(=O)c1cccs1)OCc1nnc(-c2ccccc2)o1,11.9%,nt,?,4.4%,50.1µM*,13.6%[12.7 µM]
CC(C)C[C@H](NC(=O)OC(C)(C)C)c1n[nH]c(=S)n1N,-51.6%,2.2%,27.1%,-18.5%,4.2%,10µM*
COc1ccc(N2C(=O)CSC23C(=O)N(Cc2ccc(C)cc2)c2ccccc23)cc1Cl (configuration not stated),nt,nt,67.4%,12.5%,-19.0%,0.6%[59 µM]
Cc1cc(Cl)ccc1OCC(=O)N(Cc1sccc1C)C1CCS(=O)(=O)C1 (configuration not stated),nt,nt,15.8%,-6.6%,-16.3%,8.5%[59 µM]
CC(c1nc2ccccc2c(=O)[nH]1)N1CCN(C)CC1 (configuration not stated),-2.3%,nt,?,9.5%,70.8µM*,?
NS(=O)(=O)c1ccc(NC2=CC(=O)C(=O)c3ccccc32)cc1,-15.6%,?,-8.2%,?,22.4µM*,nt
CN(CCc1ccccn1)C(=O)Nc1ccc(F)cc1,4.8%,6.3%,23.7%,17.2%,-20.1%,21.2%[59 µM]
SMILES,Sfp inh,L3MBTL1 block,HP1b chromo inh,BAZ2B block,JMJD2A Tudor inh,G9a block
Cc1ccc(Nc2ncccc2C(N)=O)cc1[N+](=O)[O-],-11.2%,2.8%,-11.6%,-30.1%,-14.7%,35.5µM*
COC(=O)c1ccc(C2c3c(oc4ccc(Cl)cc4c3=O)C(=O)N2CCN2CCOCC2)cc1 (configuration not stated),-29.2%,nt,36.0%,-10.9%,-13.3%,20µM*
CCc1nc(-c2cc(S(=O)(=O)N3CCN(c4ccccc4)CC3)ccc2OC)no1,nt,nt,37.2%,-1.0%,5.3%,-10.8%[59 µM]
FC(F)(F)c1cccc(NC(=S)Nc2cccc(NC(=S)Nc3cccc(C(F)(F)F)c3)n2)c1,20µM*,?,?,?,?,nt
CC(C)Sc1nc2c(c(=O)[nH]c(=O)n2C)n1CC(O)COc1ccccc1 (configuration not stated),?,nt,-11.9%,3.1%,-1.7%,22.4µM*
Cc1ccc(C2C(/C=C3/SC(=S)NC3=O)=C(c3cccs3)Oc3ccccc32)cc1 (configuration not stated),-8.3%,nt,?,25.1µM*,35.5µM*,31.6µM*
N#Cc1c(NC(=O)/C=C/C(=O)O)sc2c1CCN(Cc1ccccc1)C2,-27.0%,nt,41.8%,50.1µM*,?,?
CCN(CC)S(=O)(=O)c1ccc(C(=O)NCCSc2c(-c3ccc(F)cc3)[nH]c3ccccc23)cc1,nt,nt,4.3%,-8.4%,-21.2%,-27.0%[59 µM]
O=C(CSc1ccc2nnc(-c3ccc(F)cc3)n2n1)NCC1CCCO1 (configuration not stated),-5.5%,-4.2%,12.6%,2.6%,-29.9%,20µM*
O=[N+]([O-])c1ccc(N2CCN(Cc3ccccc3)CC2)s1,2.0%,nt,4.9%,?,-16.2%,-29.6%[2.33 µM]
CCCN1CNC(=S)N(c2ccccc2C)C1,3.4%,nt,22.7%,-12.9%,-1.0%,7.1%[59 µM]
CC(C(=O)NCC1CCCCC1)N1CCN(S(=O)(=O)c2ccccc2F)CC1 (configuration not stated),2.2%,3.5%,?,-9.0%,-9.2%,-28.2%
COc1cc(-c2cc(C(=O)NCc3ccco3)c3ccccc3n2)cc(OC)c1OC,-13.8%,nt,9.9%,-35.3%,-28.4%,50.1µM*
CCSc1nc2c(c(=O)[nH]c(=O)n2C)n1CC(O)COc1ccc(Cl)cc1 (configuration not stated),nt,nt,38.2%,0.4%,-15.7%,1.2%[59 µM]
CCc1ccc(S(=O)(=O)c2nnn3c2nc(NCc2cccc(OC)c2)c2cc(Cl)ccc23)cc1,nt,nt,21.5%,-0.1%,-12.4%,1.0%[59 µM]
CCOc1ccc(NC(=O)/C=C\C(=O)N(c2ccc(C(C)C)cc2)C(C(=O)NCc2ccco2)c2ccc(F)cc2)cc1 (configuration not stated),nt,nt,39.9%,-18.3%,-35.2%,?
CCOc1cc(/C=C/c2nc3cc(C)c(C)cc3s2)ccc1OCC(=O)N1CCOCC1,?,4.7%,11.0%,-24.7%,-14.1%,12.6µM*
O=C(Cn1c(=O)nc(-c2ccccc2F)c2cc(Cl)ccc21)Nc1ccccc1C(F)(F)F,nt,nt,22.3%,-11.7%,-2.3%,-1.2%[12.7 µM]
Cc1ccc(NC(=O)c2cc(NC(=O)c3ccco3)ccc2N2CCOCC2)cc1,-6.6%,-29.1%[11.4 µM],27.9%,5.8%,-1.4%,-29.8%[59 µM]
CC[N+]1(CC)CC2CCC(C)(C1)C2(C)C (configuration not stated),-4.0%,nt,13.2%,-11.5%,?,?
c1coc(-c2nnc(-c3ccco3)nn2)c1,-65.1%,nt,44.7µM*,20µM*,25.1µM*,20µM*

# Screens as filed in PubChem BioAssay.
